An excerpt weighted towards active compounds, which were near 1.6% of everything screened.
KCNQ2 enhance: potentiators of rat KCNQ2 potassium channel; O88943; CHO-K1 KCNQ2, FluxOR thallium flux fluorescence; hits give high values; B-score at 10 µM; hit rate 0.54% among 310,000; AID 2239;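 active means fluorescence ratio B-score at least 3 SD of library B-scores, with initial fluorescence B-score within 3 of them, cut at about 5.3 in these data; same plate scores as AID 2156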;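 further: B-score of peak minus minimum over baseline fluorescence ratio after K+ and Tl+ stimulus; positive B-score means potentiation of KCNQ2 with more thallium influx and brighter signal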
Target sequence (O88943 whole entry, looked up): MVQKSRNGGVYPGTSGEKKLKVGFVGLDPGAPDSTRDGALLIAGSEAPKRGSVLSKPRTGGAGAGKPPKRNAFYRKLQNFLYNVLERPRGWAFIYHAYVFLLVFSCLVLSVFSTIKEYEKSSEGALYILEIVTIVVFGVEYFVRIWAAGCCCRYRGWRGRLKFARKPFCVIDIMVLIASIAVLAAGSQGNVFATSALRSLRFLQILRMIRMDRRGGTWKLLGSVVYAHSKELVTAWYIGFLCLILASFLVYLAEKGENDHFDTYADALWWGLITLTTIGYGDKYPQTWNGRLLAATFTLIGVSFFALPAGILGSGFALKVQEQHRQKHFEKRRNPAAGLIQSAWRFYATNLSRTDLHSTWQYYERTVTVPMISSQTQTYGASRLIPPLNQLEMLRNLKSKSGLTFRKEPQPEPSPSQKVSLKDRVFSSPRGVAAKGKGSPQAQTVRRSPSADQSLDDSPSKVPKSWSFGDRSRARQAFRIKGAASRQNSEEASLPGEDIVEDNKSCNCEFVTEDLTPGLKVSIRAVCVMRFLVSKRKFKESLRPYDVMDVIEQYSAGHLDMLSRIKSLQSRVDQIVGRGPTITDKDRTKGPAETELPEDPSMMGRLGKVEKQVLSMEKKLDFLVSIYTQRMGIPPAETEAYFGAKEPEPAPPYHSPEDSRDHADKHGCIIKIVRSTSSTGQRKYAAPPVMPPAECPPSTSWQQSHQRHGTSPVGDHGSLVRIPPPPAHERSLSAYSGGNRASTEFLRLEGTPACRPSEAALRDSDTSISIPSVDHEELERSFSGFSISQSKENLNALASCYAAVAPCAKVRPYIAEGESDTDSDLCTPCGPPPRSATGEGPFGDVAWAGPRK
KCNQ2 block: blocks the rat KCNQ2 potassium channel; O88943; CHO-K1 KCNQ2, FluxOR thallium flux, 20 min; hits give low values; B-score at 10 µM; hit rate 1.1% among 310,000; AID 2156;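 active means fluorescence ratio B-score at most minus 3 library SDs, with starting brightness B-score within 2 library SDs, cut at about -5.5 in these data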
Starred values were filed as active, the others as inactive.

How did O=C(C1CCCO1)N1CCN(C(=S)Nc2cc(F)cc(F)c2)CC1 (centres undefined) do in these assays?
KCNQ2 block: inactive

What do the screens show for `CC1=C(C)C(=O)C(CCCCC#CCCCC#CCO)=C(C)C1=O`?
KCNQ2 enhance: -6.83; KCNQ2 block: -6.83*

What do the screens show for `COc1ccc(NC2=Nc3cccc4cccc2c34)cc1OC`?
KCNQ2 block: inactive

What do the screens show for `COc1ccc(OC2CCN(S(=O)(=O)c3cccc(F)c3)CC2)cc1`?
KCNQ2 block: inactive

What do the screens show for `COc1ccc(C)cc1Nc1n[n+](-c2ccccc2)c(-c2c(Cl)cccc2Cl)s1`?
KCNQ2 enhance: -6.47; KCNQ2 block: -6.47*

Results for CCCC(=O)NCCc1nc2ccccc2n1CCC ?
KCNQ2 enhance: 1.98; KCNQ2 block: inactive

How did CC(=O)N1c2ccc(S(=O)(=O)N3CCCC(C(=O)NCc4ccccc4Cl)C3)cc2CC1C (centres undefined) do in these assays?
KCNQ2 enhance: -6.24; KCNQ2 block: -6.24*

How did Cc1ccccc1NC(=O)CSc1nnc(-c2ccoc2C)n1CCc1ccccc1 do in these assays?
KCNQ2 enhance: -5.55; KCNQ2 block: -5.55*

Results for CCc1ccccc1NC(=O)NC1CCCCCCC1 ?
KCNQ2 enhance: 2.14; KCNQ2 block: inactive

How did CC1(C)CC(=O)C(C(O)c2cccc([N+](=O)[O-])c2)C(C)(C)N1 (centres undefined) do in these assays?
KCNQ2 block: inactive

How did COCc1nnc(NC(=O)c2ccccc2Oc2ccccc2)s1 do in these assays?
KCNQ2 enhance: -6.14; KCNQ2 block: -6.14*

How did Cc1nn(C)cc1S(=O)(=O)Nc1cccc(Cl)c1 do in these assays?
KCNQ2 block: inactive

Results for CN1/C(=C\C(=O)COC(=O)c2ccc(O)c(O)c2)C(C)(C)c2ccccc21 ?
KCNQ2 enhance: -6.51; KCNQ2 block: -6.51*

How did CCN1CCN(S(=O)(=O)c2cc(C(=O)O)ccc2Cl)CC1 do in these assays?
KCNQ2 block: inactive

How did COc1ccc(CC(O)COS(N)(=O)=O)cc1 (centres undefined) do in these assays?
KCNQ2 enhance: 0.95; KCNQ2 block: inactive

What do the screens show for `CC1CCN(C(=O)CN(c2ccc3c(c2)OCCO3)S(=O)(=O)c2ccccc2)CC1`?
KCNQ2 block: inactive

What do the screens show for `COC(=O)c1ccccc1NC(=O)c1ccccc1N(C)S(=O)(=O)c1ccccc1`?
KCNQ2 block: inactive

Results for CCOc1cc(C(=O)CCC(=O)OCC(=O)NC(=O)NCC(C)C)ccc1O ?
KCNQ2 enhance: 0.98; KCNQ2 block: inactive

How did Cc1ccc(O)c(NC(=O)CCC2CCCCC2)c1 do in these assays?
KCNQ2 enhance: 0.28; KCNQ2 block: inactive

Results for Cn1c(=O)c(C(=O)NNC(=O)c2ccc(Br)cc2)c(O)c2ccccc21 ?
KCNQ2 block: inactive

Results for COc1ccc(CCNC(=S)Nc2cccc3ccccc23)cc1 ?
KCNQ2 block: inactive

How did CCCCN1C(=O)C2Cc3c([nH]c4ccccc34)CN2C1=S (centres undefined) do in these assays?
KCNQ2 enhance: -5.56; KCNQ2 block: -5.56*

How did O=C(Cc1cccc2ccccc12)Nc1ccc(O)cc1C(=O)O do in these assays?
KCNQ2 block: inactive

What do the screens show for `COc1ccc(Cc2nnc(SCC(=O)c3ccc4c(c3)OCO4)o2)cc1`?
KCNQ2 block: inactive

What do the screens show for `Cc1cc(C)n(-c2nc(-n3nc(C)cc3C)c3c4c(sc3n2)COC(C)(C)C4)n1`?
KCNQ2 enhance: -7.97; KCNQ2 block: -7.97*

How did COc1ccc(C2/C=C\CN(C(=O)Nc3ccccc3-c3ccccc3)CC(=O)N2Cc2ccc(F)cc2)cc1 (centres undefined) do in these assays?
KCNQ2 enhance: -6.4; KCNQ2 block: -6.4*

What do the screens show for `CC(C)(C)C(=O)CSc1ncccn1`?
KCNQ2 block: inactive

How did CCOc1ccccc1NC(=O)CCCNC(=O)Cn1cnc2sc(C)c(C)c2c1=O do in these assays?
KCNQ2 enhance: 0.03; KCNQ2 block: inactive

Results for O=C(Nc1nc2ccc(F)cc2s1)c1ccccn1 ?
KCNQ2 enhance: 16*; KCNQ2 block: inactive

Results for Cc1ccc(SCCN2CCC(O)CCC2=O)cc1 (centres undefined) ?
KCNQ2 block: inactive

What do the screens show for `COc1ccccc1OCc1cc(C(=O)NCc2ccc(N3CCCC3=O)cc2)no1`?
KCNQ2 block: inactive

How did O=C(Cc1ccc(Cl)cc1)NNc1c(F)c(F)cc(F)c1F do in these assays?
KCNQ2 enhance: 0.53; KCNQ2 block: inactive

How did Cc1nn(Cc2ccccc2)c(Cl)c1C(=O)OCc1nnc(-c2ccc(Cl)cc2)o1 do in these assays?
KCNQ2 enhance: -6.09; KCNQ2 block: -6.09*

Results for O=C(O)c1ccccc1OCc1nc2ccccc2s1 ?
KCNQ2 block: inactive

How did C/C=C(/C)C(=O)OC1c2c(ccc3ccc(=O)oc23)OC(C)(C)C1OC(=O)/C(C)=C\C (centres undefined) do in these assays?
KCNQ2 enhance: -9.9; KCNQ2 block: -9.9*

How did CS(=O)(=O)c1ccc(-n2nnc3ccccc32)c([N+](=O)[O-])c1 do in these assays?
KCNQ2 block: inactive

What do the screens show for `Cc1ncoc1C(=O)N1CCCC(C(=O)c2ccc(C(F)(F)F)cc2)C1` (centres undefined)?
KCNQ2 block: inactive

What do the screens show for `O=C(COc1ccc([N+](=O)[O-])cc1)Nn1cnnc1`?
KCNQ2 block: inactive

Results for C=CCc1c(Cl)nc(C)nc1NCc1ccccc1 ?
KCNQ2 enhance: 0.61; KCNQ2 block: inactive

How did COc1ccc(NC(=O)c2csc(Cc3ccc(Cl)cc3)n2)cc1 do in these assays?
KCNQ2 block: inactive

What do the screens show for `Cc1cccc(N2CCN(C(=O)CCC(=O)N3CC(C)Oc4ccccc43)CC2)c1C` (centres undefined)?
KCNQ2 enhance: -5.88; KCNQ2 block: -5.88*

What do the screens show for `COc1ccccc1NC(=O)C1CCCN1C(=O)NC1CCCCC1` (centres undefined)?
KCNQ2 enhance: 0.21; KCNQ2 block: inactive

How did N#Cc1c(-c2ccc(C(F)(F)F)cc2)cc(-c2ccccc2)[nH]c1=S do in these assays?
KCNQ2 enhance: 5.44*; KCNQ2 block: inactive

How did CCOC(=O)C1(c2ccccc2)NC(c2ccccc2C)C2C(=O)N(c3ccc4c(c3)OCO4)C(=O)C21 (centres undefined) do in these assays?
KCNQ2 enhance: -6.96; KCNQ2 block: -6.96*

How did COc1ccc(CN2CCNC(=O)C2CC(=O)N(C)CCCN2CCOCC2)cc1C (centres undefined) do in these assays?
KCNQ2 block: inactive

How did O=C(N/N=C/c1ccncc1)c1cccc(S(=O)(=O)Nc2ccc(Cl)cc2)c1 do in these assays?
KCNQ2 enhance: 1.16; KCNQ2 block: inactive

How did CCc1ccc(C(C(=O)NCc2ccccc2)N(C(=O)c2csnn2)C2CC2)cc1 (centres undefined) do in these assays?
KCNQ2 block: inactive

Results for CCc1ccc(C(=O)c2ccccc2C(=O)O)s1 ?
KCNQ2 block: inactive

How did COc1ccccc1CNC(=O)c1ccccc1OCc1ccc(F)cc1 do in these assays?
KCNQ2 block: inactive
